Assay results from the supplement of paper PMC10646978.
± gives the standard deviation.

Legend:
Conditions in all cases: modulator concentration 10 µM
[1] = tested on: RAW-Dual (murine macrophage reporter line); assay: NF-kB reporter (SEAP) activity fold change vs agonist alone; higher = enhanced NF-kB activity
Outline: (§1)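 RAW-Dual murine macrophage reporter cells were plated at 50 000 per well in 384-well plates, pin-transferred compound to 10 μM final, and pre-incubated for 1 hour at 37 °C before a PRR agonist was added and the cells incubated overnight. NF-κB activity was read from supernatant SEAP with QUANTI-Blue at 620 nm absorbance, and IRF activity from Lucia luciferase with QUANTI-Luc by luminescence. Each signal was expressed as fold change by dividing by the mean agonist-only control on the same plate. Two replicate plates were averaged, with errors obtained by propagation.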

[2] = tested on: RAW-Dual (murine macrophage reporter line); assay: IRF reporter (Lucia luciferase) activity fold change vs agonist alone; higher = enhanced IRF activity
Outline: as §1

[3] = tested on: RAW-Dual (murine macrophage reporter line); assay: viability score (confluency relative to resting cells, overnight) (fraction); higher = more viable, active = viable (0.7 or more)
Outline: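 Confluency was the readout: RAW-Dual macrophages were imaged with IncuCyte after an overnight exposure to compound at 10 μM final. IncuCyte software produced two masks over all imaged wells. The viability score expresses confluency against resting cells, and both masks had to exceed 70% of resting cells for a compound to meet the cutoff.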

[4] = agonist: CpG ODN 1826 0.5 ug/mL

SMILES	NF-kB reporter [1, 4]	NF-kB reporter ([1]; agonist: LPS 0.1 ug/mL)	NF-kB reporter ([1]; agonist: MPLA […])	IRF reporter ([2]; agonist: 3'3'-cGAMP 10 ug/mL)	IRF reporter ([2]; agonist: LPS 0.1 ug/mL)	IRF reporter ([2]; agonist: MPLA […])	viability score [3]
CCNCC.O=C(O)Cc1ccccc1Nc1c(Cl)cccc1Cl	1.16 ± 0.18	1.08 ± 0.38	0.993 ± 0.058	0.921 ± 0.034	1.21 ± 0.43	1.02 ± 0.11	0.993 (active)
COC(=O)COc1ccc(C=C2C(=O)NC(=S)N(c3cccc(Cl)c3Cl)C2=O)cc1OC	0.959 ± 0.09	1.04 ± 0.086	0.932 ± 0.063	0.909 ± 0.048	1.35 ± 0.12	1.14 ± 0.12	1.01 (active)
CC(=O)OC1CN2CCC1CC2.Cl (stereo unspecified)	0.984 ± 0.35	0.984 ± 0.12	0.971 ± 0.061	0.914 ± 0.052	0.869 ± 0.15	0.862 ± 0.081	1 (active)
CN1C(=O)NC(=O)C(=Cc2cc(Br)cc(Cl)c2O)C1=O	0.19 ± 0.019	0.505 ± 0.026	1.32 ± 0.63	0.537 ± 0.042	1.11 ± 0.078	0.942 ± 0.079	1.01 (active)
O=[N+]([O-])Nc1ccc(Br)cn1	0.998 ± 0.09	0.98 ± 0.096	0.983 ± 0.048	0.961 ± 0.15	1.09 ± 0.064	1.17 ± 0.095	0.997 (active)
Cc1c(NC=C2C(=O)NC(=O)NC2=O)c(=O)n(-c2ccccc2)n1C	0.967 ± 0.077	1.08 ± 0.074	0.957 ± 0.06	1.01 ± 0.029	1.45 ± 0.2	1.08 ± 0.069	1.02 (active)
COC(=O)c1ccc(N2C(=O)NC(=O)C(=Cc3ccc(OCc4ccccc4F)cc3)C2=O)cc1	1.06 ± 0.11	1.04 ± 0.057	0.88 ± 0.056	0.942 ± 0.043	1.25 ± 0.24	1.08 ± 0.25	1 (active)
COc1ccc(CNCCc2c[nH]c3ccccc23)cc1OC	0.397 ± 0.056	0.947 ± 0.12	0.808 ± 0.077	0.763 ± 0.03	1.33 ± 0.26	1.34 ± 0.24	1.01 (active)
CCCCCn1c(=O)c(C(=O)NCc2cccnc2)c(O)c2ccccc21	1.13 ± 0.086	1.25 ± 0.085	0.997 ± 0.062	1.02 ± 0.04	1.31 ± 0.087	1.34 ± 0.12	0.989 (active)
CCC1(c2ccc(N)cc2)CCC(=O)NC1=O (stereo unspecified)	1.22 ± 0.091	1.04 ± 0.052	1.06 ± 0.089	1.12 ± 0.26	0.913 ± 0.077	0.939 ± 0.083	0.996 (active)
COc1cc([C@@H]2c3cc4c(cc3[C@H](O)[C@H]3COC(=O)[C@H]23)OCO4)cc(OC)c1OC [Prestw-782]	2.45 ± 0.14	1.61 ± 0.098	2.69 ± 0.16	0.0908 ± 0.0036	1.48 ± 0.1	1.6 ± 0.31	0.721 (active)
NC(=O)Cn1c(Cc2ccccc2Cl)nc2ccccc21	0.97 ± 0.061	0.84 ± 0.074	0.912 ± 0.031	0.996 ± 0.06	1.06 ± 0.093	0.99 ± 0.13	0.997 (active)
COc1ccc(-n2c(C)nc3ccc(NC(=O)CC4CCCC4)cc3c2=O)cc1	1.14 ± 0.14	1.06 ± 0.13	0.932 ± 0.075	0.946 ± 0.048	0.925 ± 0.073	0.875 ± 0.15	1.01 (active)
Br.CN1C2CC(OC(=O)C(CO)c3ccccc3)CC1C1OC12 (stereo unspecified)	1.32 ± 0.32	0.999 ± 0.051	1.01 ± 0.074	1 ± 0.034	1.19 ± 0.13	1.19 ± 0.13	0.985 (active)
COc1ccc2c(c1O)-c1c(OC)c(OC)cc3c1C(C2)N(C)CC3 (stereo unspecified)	0.618 ± 0.051	0.905 ± 0.088	1.1 ± 0.1	0.903 ± 0.046	1.29 ± 0.14	1.45 ± 0.17	1.04 (active)
O=C(O)COc1cc(Cl)c(Cl)cc1Cl	0.993 ± 0.076	0.836 ± 0.11	0.995 ± 0.093	1.02 ± 0.039	1.37 ± 0.18	1.46 ± 0.26	1.04 (active)
COc1ccc(CN2CCNCC2)c(OC)c1OC.Cl.Cl	1.26 ± 0.18	1.06 ± 0.16	1.45 ± 0.53	0.921 ± 0.042	1.29 ± 0.28	1.27 ± 0.13	0.989 (active)
CC(C)(C)NCC(O)c1cc(Cl)c(N)c(Cl)c1 (stereo unspecified) [Prestw-345]	1.89 ± 0.13	0.945 ± 0.072	1.29 ± 0.044	1.03 ± 0.04	0.886 ± 0.06	0.933 ± 0.09	0.988 (active)
O=C1NC(=S)NC(=O)C1=Cc1ccc(OCc2ccc(F)cc2)c(Cl)c1	0.918 ± 0.092	0.943 ± 0.064	0.802 ± 0.05	0.765 ± 0.02	1.13 ± 0.095	0.824 ± 0.14	1.01 (active)
CC(O)(CS(=O)(=O)c1ccc(F)cc1)C(=O)Nc1ccc(C#N)c(C(F)(F)F)c1 (stereo unspecified)	1.38 ± 0.26	0.966 ± 0.081	0.952 ± 0.053	0.991 ± 0.067	1.05 ± 0.095	1.23 ± 0.17	0.987 (active)
CC(=O)CC(c1ccccc1)c1c(OC(C)=O)c2ccccc2oc1=O (stereo unspecified)	0.865 ± 0.059	0.925 ± 0.11	0.779 ± 0.1	0.908 ± 0.03	1.3 ± 0.1	1.14 ± 0.19	1 (active)
COc1cc2c(cc1OC)C1CC(=O)C(CC(C)C)CN1CC2 (stereo unspecified)	1.09 ± 0.093	1.04 ± 0.076	0.986 ± 0.045	0.983 ± 0.065	0.933 ± 0.047	0.904 ± 0.073	0.992 (active)
COc1ccc2c3c([nH]c2c1)C(C)=NCC3	0.359 ± 0.089	0.917 ± 0.046	0.852 ± 0.054	0.778 ± 0.038	0.771 ± 0.17	0.793 ± 0.15	1 (active)
CC12CCC3C(CCC4CC(O)CCC43C)C1CCC2=O (stereo unspecified)	0.888 ± 0.066	1.04 ± 0.051	0.98 ± 0.021	0.949 ± 0.1	0.985 ± 0.033	0.972 ± 0.11	1.01 (active)
CCCC(=O)c1ccc(N2CCNCC2)c(F)c1	0.404 ± 0.023	1.12 ± 0.069	0.961 ± 0.082	0.861 ± 0.043	1.4 ± 0.14	1.66 ± 0.18	0.951 (active)
CC(=O)Nc1ccc(C(=O)NCC#CCN(C)C)cc1	0.899 ± 0.04	0.879 ± 0.083	1.07 ± 0.058	1.04 ± 0.057	1.17 ± 0.29	1.3 ± 0.45	1 (active)
NNC(=O)c1ccccc1	1.06 ± 0.088	1.05 ± 0.082	1.02 ± 0.022	0.929 ± 0.086	0.914 ± 0.15	0.931 ± 0.12	1 (active)
O=c1[nH]c2ccccc2n1CCCN1CCC(n2c(=O)[nH]c3cc(Cl)ccc32)CC1	0.114 ± 0.018	1.14 ± 0.082	0.973 ± 0.074	0.865 ± 0.026	1.31 ± 0.14	1.12 ± 0.092	0.981 (active)
